Shown are actives, neighbours in structure and some others; about 7% of the full set was active somewhere.
rCAG RNA binder: molecules binding r(CAG) RNA repeats | r(CAG) RNA repeat, TO-PRO-1 dye displacement fluorescence | inhibition, % at 3 µM | 370,000 tested, 1.3% active;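 active means inhibition above the plate cutoff, the mean of all test compounds on that plate plus 3 SD, cut at about 35% in these data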;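 further: higher means more dye released from RNA so lower well fluorescence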
ADAM10 inh: inhibits human ADAM10; O14672; recombinant ADAM10, EDANS/DABCYL FRET peptide cleavage, 3 h; inhibition, % at 7 µM; 370,000 tested, 0.62% active; AID 720582;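 active means inhibition above a per-campaign cutoff equal to the mean of compounds falling between control-based bounds plus 3 SD, cut at about 20% in these data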
AHR act: human AHR activation. AID 2796. activation, % at 5 µM. P35869. 320,000 tested, 2.5% active. AHR-responsive luciferase reporter cells, luminescence; in the data active means activation above about 47%
Target sequence (P35869 whole entry, looked up): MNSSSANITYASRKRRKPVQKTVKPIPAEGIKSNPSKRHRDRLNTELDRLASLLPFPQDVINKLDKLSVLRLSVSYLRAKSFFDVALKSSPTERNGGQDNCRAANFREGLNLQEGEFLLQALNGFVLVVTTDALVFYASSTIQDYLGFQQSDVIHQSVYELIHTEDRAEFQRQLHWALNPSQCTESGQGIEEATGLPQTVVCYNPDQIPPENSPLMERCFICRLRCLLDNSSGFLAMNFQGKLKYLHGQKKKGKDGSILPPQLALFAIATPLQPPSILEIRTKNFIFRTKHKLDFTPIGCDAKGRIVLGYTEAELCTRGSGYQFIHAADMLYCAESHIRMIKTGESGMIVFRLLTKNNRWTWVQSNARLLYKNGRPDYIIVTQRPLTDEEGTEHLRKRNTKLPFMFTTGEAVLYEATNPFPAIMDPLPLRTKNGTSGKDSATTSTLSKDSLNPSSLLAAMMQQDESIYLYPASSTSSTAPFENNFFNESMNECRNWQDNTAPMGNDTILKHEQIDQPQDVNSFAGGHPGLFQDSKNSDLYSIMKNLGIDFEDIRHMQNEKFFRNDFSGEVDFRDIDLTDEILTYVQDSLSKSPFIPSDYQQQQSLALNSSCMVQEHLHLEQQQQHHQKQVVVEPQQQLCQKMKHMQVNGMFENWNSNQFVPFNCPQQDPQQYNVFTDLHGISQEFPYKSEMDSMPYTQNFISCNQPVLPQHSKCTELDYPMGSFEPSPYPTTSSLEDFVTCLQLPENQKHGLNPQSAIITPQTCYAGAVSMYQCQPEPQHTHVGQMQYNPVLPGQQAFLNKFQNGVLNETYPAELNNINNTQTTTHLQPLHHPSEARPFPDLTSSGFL
GRIN3A LBD mod: NR3A (human) ligand-binding domain modulation | NR3A LBD differential scanning fluorimetry, Tm shift; 0% = protein alone, 100% = glycine-bound protein | Tm shift relative to glycine control, % at 25 µM | 340,000 tested, 2.5% active | AID 1259313;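 active means melting temperature shift of at least 10% of the positive control shift, at one fixed dose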
ADAM17 inh: inhibitors of human ADAM17; P78536; recombinant ADAM17, EDANS/DABCYL FRET peptide cleavage; inhibition, % at 6.95 µM; 370,000 tested, 0.83% active; AID 720648;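 active means inhibition above the mean of compounds lying between control limits plus 3 SD, set per campaign, cut at about 8.5% in these data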
proKLK7 act: activates the human kallikrein-7 zymogen | 370,000 tested, 0.9% active | P49862 | purified proKLK7, EDANS-DABCYL substrate fluorescence; 100% is mature enzyme control, 0% vehicle | activation, % at 7 µM | AID 652039;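 active means activation above the mean of all tested compounds plus 3 SD, computed per campaign excluding outliers beyond control limits, cut at about 13% in these data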
Each line names hits and unclear results; the compound was inactive in the other large screens.

CCCCNC(=S)N/N=C1\C(=O)c2cccc3cccc1c23	none
COCC(C)NC(=O)c1cc2cccc([N+](=O)[O-])c2[nH]1 (stereo not drawn)	none
CNC(=O)Cc1csc2ccc(C)cc12	GRIN3A LBD mod 14
CC(CNC(=O)[C@@H](Cc1ccccc1)NC(=O)[C@H]1O[C@@H](n2cnc3c(=O)[nH]c(N)nc32)[C@H](O)[C@@H]1O)c1ccccc1 (stereo partly drawn)	none (no result: AHR act, GRIN3A LBD mod)
CC1CCCN(S(=O)(=O)c2ccc(C(=O)NC(C)c3ccccc3)cc2)C1 (stereo not drawn)	none (no result: AHR act)
CCOC1=C2[C@H](c3ccccc3)N(S(=O)(=O)c3ccc(C)cc3)[C@H](C(C)C)[C@H]2n2c(=O)n(-c3ccccc3)c(=O)n2C1	none (no result: AHR act, GRIN3A LBD mod)
Cc1nnc(SCC(=O)N2CCC(Cc3ccccc3)CC2)n(N)c1=O	GRIN3A LBD mod 11
COc1ccc(C(=O)CSc2nnc(-c3cccnc3)n2-c2ccc(C)cc2)cc1	none (no result: AHR act, GRIN3A LBD mod)
Cc1cc(=O)[nH]c2c1c(C)nn2-c1ccccc1	AHR act 62
COC(=O)[C@]1(Cc2ccccc2)NC=C(C(=O)c2ccccc2)[C@@H]1c1cccs1	none (no result: AHR act, GRIN3A LBD mod)
NS(=O)(=O)c1ccc(CNC(=S)Nc2ccc(Cl)c(Cl)c2)cc1	GRIN3A LBD mod 12
Cc1ccc(NC(=O)c2ncn(CC(=O)NCc3ccccc3)n2)cc1C	none (no result: AHR act)
CCCCN(C)S(=O)(=O)c1ccc2[nH]c(=O)oc2c1	none (no result: AHR act, GRIN3A LBD mod)
O=C(NCCc1ccccc1Cl)[C@@H]1CCCN1C(=O)[C@@H](NC(=O)N1CCOCC1)C1CCCCC1	none (no result: AHR act, GRIN3A LBD mod)
C/C(=N\Nc1ccc(C(F)(F)F)cc1[N+](=O)[O-])C1CC1	GRIN3A LBD mod 14
Oc1ccc(/C=N/Nc2nccnc2Cl)c(O)c1	GRIN3A LBD mod 18
O=C(Nc1ccc(S(=O)(=O)N2CCOCC2)cc1)c1ccc(Br)o1	GRIN3A LBD mod 26
Cc1[nH]n(-c2ccccc2)c(=O)c1N=Nc1ccc(Cl)cc1	AHR act 51.2
Nc1ccc2oc(-c3cc(Br)ccc3Cl)nc2c1	AHR act 49.5 (no result: rCAG RNA binder, ADAM10 inh, ADAM17 inh, proKLK7 act)
C/C(=N/NS(=O)(=O)c1ccc(Cl)cc1)c1cccc(NC(=O)c2ccc(Cl)cc2Cl)c1	GRIN3A LBD mod 18
CC(=O)C1=CCN(C)CC1	none (no result: AHR act, GRIN3A LBD mod)
O=C(CNc1ccccc1)N/N=C/c1ccc2c(c1)OCO2	AHR act 53
Cc1ccc(C(=O)N2[C@@H]3CN(C)C(=O)[C@@]2(Cc2ccccc2)[C@H]2C(=O)N(Cc4ccccc4)C(=O)[C@@H]32)cc1	GRIN3A LBD mod 17 (no result: AHR act)
COc1cccc(CNS(=O)(=O)c2cc(Br)cc3c2N(C(C)=O)C(C)C3)c1 (stereo not drawn)	GRIN3A LBD mod 12
Cc1ccc(C(C)C)c(OCc2ccc(C(=O)N/N=C/c3ccc(O)c(O)c3)cc2)c1	GRIN3A LBD mod 33.6
C/C(=N\Nc1cc(-c2ccccc2)nc(-c2ccc(Br)cc2)n1)c1cccc(N)c1	rCAG RNA binder 43, AHR act 71, GRIN3A LBD mod 29
COCCn1c(SCC(=O)Nc2sccc2C(N)=O)nc2cc(Cl)ccc2c1=O	GRIN3A LBD mod 37
COc1ccc(OC)c(Cc2nnc(CCC(=O)NC3C4CC5CC(C4)CC3C5)o2)c1 (stereo not drawn)	none
O=C(Nc1ccc(F)cc1F)c1csc(-c2cccs2)n1	none
C[C@@H]1ON(C)[C@H]2C[C@H]3c4[nH]c5c(-c6ccc(C(F)(F)F)cc6)cccc5c4CCN3C(=O)[C@@H]12	none (no result: AHR act, GRIN3A LBD mod)
CCC(=O)Nc1cc(=O)[nH]c2nc(-c3ccc(Cl)cc3)nn12	AHR act 74
O=C(Nc1cccc(-c2nnco2)c1)c1cccs1	none
CCC(=O)Nc1c2c(nn1-c1ccc(OC)cc1)CS(=O)C2 (stereo not drawn)	none
O=C(Nc1ccc(S(=O)(=O)N2CCOCC2)cc1)c1ccc(Cl)cc1	GRIN3A LBD mod 22
CC(=O)Nc1ccc(NC(=O)CSc2nnc(NC(=O)c3cccc(F)c3)s2)cc1	GRIN3A LBD mod 31
COc1ccc(-c2cc(-c3nnc(SCC(=O)Nc4ccc(OCc5ccccc5)cc4)n3N)[nH]n2)cc1	none (no result: AHR act, GRIN3A LBD mod)
O=C(CN1C(=O)S/C(=C\C=C\c2ccccc2)C1=O)Nc1ccc(O)cc1	GRIN3A LBD mod 15
CSc1nc2ccccc2cc1/C=C(\C#N)c1ccccc1	GRIN3A LBD mod 18.7
O=C(NCCC1=CCCCC1)C1CCN(S(=O)(=O)c2ccccc2[N+](=O)[O-])CC1	none (no result: AHR act, GRIN3A LBD mod)
CCC(CC)C(=O)Nc1cccc(/C(C)=N\NC(=O)c2ccc(C)s2)c1	none
CCCc1ccc(-c2cc(NC(=O)Cc3c(C)[nH]c4ccccc34)ccc2N(C)c2cccnc2)cc1	none (no result: AHR act, GRIN3A LBD mod)
COc1ccc(C(C(=O)NC2CCCCC2)n2c(=O)c(-c3ccco3)nc3ccccc32)cc1 (stereo not drawn)	none (no result: AHR act, GRIN3A LBD mod)
O=C(O)c1ccccc1N/N=C\c1ccnc2ccccc12	AHR act 65
O=C(N/N=C/c1cc2cc3c(cc2nc1Cl)OCO3)c1ccncc1	AHR act 64
CC(Oc1ccc(S(=O)(=O)N2CCCC2)cc1[N+](=O)[O-])C(=O)N(C)c1ccccc1 (stereo not drawn)	none
CCOc1cc(NC(=O)c2ccco2)c(OCC)cc1NC(=O)CCc1ccccc1OC	GRIN3A LBD mod 15.5
COc1ccc(C(=O)COC(=O)c2ccccc2NS(=O)(=O)c2ccc(O)c([N+](=O)[O-])c2)cc1	rCAG RNA binder 91.9
COc1c(-c2ccc(O)c(O)c2)oc2cc(O)cc(O)c2c1=O	GRIN3A LBD mod 16.1
Cc1ccc(C(=O)NC(=S)Nc2cccc(-c3nc4ccccc4s3)c2)cc1	none
O=C(Nc1cccc(Cl)c1)c1cc(S(=O)(=O)N2CCOCC2)cs1	GRIN3A LBD mod 31
O=C(CCc1nc(-c2ccccc2F)no1)NCCc1ccc(F)cc1	none (no result: AHR act, GRIN3A LBD mod)
O=C(Nc1cccc([N+](=O)[O-])c1)OCc1ccc2c(c1)OCO2	none (no result: AHR act, GRIN3A LBD mod)
CC(/C=N/n1c(COc2ccccc2)n[nH]c1=S)=C\c1ccccc1	rCAG RNA binder 41
O=C(O)c1c2c(nc3ccccc13)/C(=C/c1ccc(OC(F)F)cc1)CCC2	none
Cn1c(=O)c2c(ncn2CC(=O)N/N=C/C=C/c2ccccc2[N+](=O)[O-])n(C)c1=O	AHR act 61 (no result: rCAG RNA binder, ADAM10 inh, ADAM17 inh, proKLK7 act)
Cc1cc(C)cc(NC(=O)C2CCN(S(=O)(=O)c3ccc4c(c3)NC(=O)C(C)S4)CC2)c1 (stereo not drawn)	none
Cn1c(C=O)c(C#CC(C)(C)O)c2ccccc21	none
O=C(N/N=C/c1ccc(OCc2ccccc2)cc1)c1cccs1	GRIN3A LBD mod 21
Cc1ccc(Nc2nc(N)nc(CSc3nccn3C)n2)cc1	none
Cc1cccc(C(=O)NCC(=O)Nc2ccc(S(=O)(=O)Nc3nc(C)cc(C)n3)cc2)c1	none
CCc1ccc2oc(-c3cc(N)ccc3O)nc2c1	AHR act 73.5
N#CC(c1ccc(Cl)cc1)c1ncc(C(F)(F)F)cc1Cl (stereo not drawn)	GRIN3A LBD mod 14
O=C(NCc1cccnc1)c1ccc(COc2ccc(Cl)cc2Cl)o1	none
O=c1cnn(-c2ccccc2)c(-c2ccccc2)c1	AHR act 50.5
